Test results as given in PubChem BioAssay AID641 (Vanderbilt High Throughput Screening Facility, 2007).
The campaign covered roughly 58,000 compounds. About 3,400 (5.9%) were called active. The full list was thinned out, with actives kept by preference. Values without a mark were called inactive.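 The calls were made as follows: active = luminescence count or its row- and column-corrected plate score outside the 99.7% band of the plate's sample wells, on either side; inactive = the rest.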

Target: D(1A) dopamine receptor (Homo sapiens) (UniProt P21728)
Experiment: D1 CRE-luciferase signal change, two-sided – cell-based, HEK293 D1, dopamine EC30, D1 allosteric modulator project, primary screen (AID 641)
Conditions: dopamine EC30 potentiation, at 10 µM, actives deviate in either direction

Chain of D(1A) dopamine receptor (Homo sapiens) (P21728 whole entry, looked up): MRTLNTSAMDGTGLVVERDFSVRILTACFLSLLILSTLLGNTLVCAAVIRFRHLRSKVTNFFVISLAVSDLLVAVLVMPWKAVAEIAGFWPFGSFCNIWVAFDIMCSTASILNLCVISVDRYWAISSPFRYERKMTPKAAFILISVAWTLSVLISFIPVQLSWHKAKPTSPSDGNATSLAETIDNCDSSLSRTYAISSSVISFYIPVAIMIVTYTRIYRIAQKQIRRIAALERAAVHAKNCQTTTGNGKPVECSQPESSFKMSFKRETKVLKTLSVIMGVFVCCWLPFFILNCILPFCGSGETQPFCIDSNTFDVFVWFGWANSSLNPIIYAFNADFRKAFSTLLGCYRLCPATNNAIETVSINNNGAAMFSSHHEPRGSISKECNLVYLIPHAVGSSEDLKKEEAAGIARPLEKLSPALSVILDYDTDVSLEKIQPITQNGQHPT

In order of falling B-score:
1. CCOC(=O)N1CCC(NC(=O)CCc2cn(C)c3ccccc23)CC1  2.11
2. Cc1ccc(-c2cc(C(F)(F)F)n3nc(C(=O)N4CCCC4)cc3n2)cc1  1.18
3. CC(=O)NCCc1ccc(S(=O)(=O)N(C)C2CCS(=O)(=O)C2)cc1 (stereo not drawn)  1.13
4. Fc1cc(F)c2nc(N3CCOCC3)sc2c1  0.966
5. N#Cc1c(/N=C/N2CCCC2)oc(-c2ccccc2)c1-c1ccccc1  0.952
6. CC1(C)Cc2c(sc3nc4n(c(=N)c23)CCCCC4)CO1  0.888
7. c1ccc(CSc2nnc(-c3ccco3)c(-c3ccco3)n2)cc1  0.706
8. Cc1cccc(NC(=O)c2ccc3ccccc3n2)n1  0.542
9. Cc1nc(SC(C)C)[nH]c(=O)c1Cc1ccccc1  0.348
10. Cc1nn2c3ccccc3nc2n(C)c1=O  0.34
11. Cc1cc(Cl)c(S(=O)(=O)NCc2cccnc2)cc1OCC(N)=O  0.213
12. O=c1c2ccccc2oc2nc3n(c(=O)c12)CCCS3  0.013
13. Cc1cc(=O)n2nc(N3CCCC3C(=O)NCCCN3CC(C)CC(C)C3)sc2n1 (stereo not drawn)  -0.000281
14. COc1ccc(NC(=O)CN(C)S(=O)(=O)c2ccccc2)cc1OC  -0.205
15. CC1CCCN(Cc2nc3c(c(=O)n(C)c(=O)n3C)n2Cc2cccc3ccccc23)C1 (stereo not drawn)  -0.313
16. Cc1ccc(-c2nnc(SC(C)C#N)n2N)cc1 (stereo not drawn)  -0.328
17. COc1ccc(-c2noc(COc3ccc(Cl)c(C)c3)n2)cc1  -0.505
18. O=C(Nc1nc2cc3c(cc2s1)OCCO3)c1cccc(S(=O)(=O)N2CCOCC2)c1  -0.542
19. Cc1nnc(NC(=O)CSc2nccn2-c2cccc(C)c2C)s1  -0.587
20. CC12CN3CC(C)(CN(C1)C3c1ccc(Cl)cc1Cl)C2=O (stereo not drawn)  -0.693
21. COc1cccc(NC(=O)CN(C)S(=O)(=O)c2ccc(C)cc2)c1  -0.881
22. COc1ccc(-c2cc(C(F)(F)F)n3nc(C(=O)N4CCOCC4)c(Cl)c3n2)cc1  -1.29
23. C1=C(CCNc2ncnc3c2cnn3-c2ccccc2)CCCC1  -1.37

With `COc1ccc(S(=O)(=O)N(C)CC(=O)Nc2ccc3c(c2)OCCO3)cc1OC` the B-score was 3.86 (active).
For `c1coc(-c2nc3nc4ccccc4n3nc2-c2ccco2)c1`, the B-score was 2.64 (active).
With `CCC1(C)Cc2c(sc3nc4n(c(=O)c23)CCCS4)CO1` (stereo not drawn) the B-score was 2.42 (active).
`Clc1ccc(Cn2ncc3c(NCc4cccnc4)ncnc32)cc1` was tested, and the B-score was -2.9 (active).
`c1c2c(cc3sc(N4CCCCC4)nc13)OCCO2` was tested, and the B-score was -4.94 (active).
